# Compound activity deposited in PubChem BioAssay by several laboratories.
# Most compounds without a hit are left out; they make up all but 4.8% or so of the library.
# hgDAF-12 ag: H. glycines DAF-12 receptor agonists, primary screen, cell-based, luminescence, HEK293, GAL4 fusion, UAS-luciferase | Nuclear hormone receptor DAF-12 (Heterodera glycines), GAL4 fusion | 370,000 compounds, 1.8% hits | AID 687014, 2013 | HEK293 GAL4-hgDAF12 UAS-luciferase reporter, agonist luminescence; normalized to butyrate control | activation, % at 6.8 µM;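 active = activation above a cutoff set at the mean of all screened compounds plus 3 SD, cut at about 10% in these data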;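 note: 0% = DMSO wells and 100% = sodium butyrate wells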
# DAX1 inh-1: DAX1 (NR0B1) inhibitors, primary screen, cell-based, HEK293, Gal4-DAX1, luciferase luminescence; HEK293 Gal4-DAX1 luciferase reporter; inhibition, % at 6.75 µM; 340,000 compounds, 0.99% hits;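 active = inhibition above the mean over all tested compounds plus 3 SD, cut at about 4.2% in these data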;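 note: 0% = DAX1-transfected cells with DMSO and 100% = empty-vector control cells with DMSO; inhibition shows as a rise in luminescence from relieved DAX1 repression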
# Target sequence (P51843 207-470 limits assumed): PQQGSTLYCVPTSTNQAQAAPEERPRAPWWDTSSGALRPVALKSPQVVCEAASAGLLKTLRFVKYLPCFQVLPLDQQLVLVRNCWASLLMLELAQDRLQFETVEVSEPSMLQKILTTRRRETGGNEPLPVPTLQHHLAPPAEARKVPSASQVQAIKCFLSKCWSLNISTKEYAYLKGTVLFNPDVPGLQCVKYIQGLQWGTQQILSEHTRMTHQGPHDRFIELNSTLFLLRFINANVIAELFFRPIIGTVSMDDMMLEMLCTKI
# ssDAF12 agonist: S. stercoralis DAF-12 nuclear receptor activators, primary screen, cell-based, luminescence, HEK293, GRIP1 co-expression, lit1-tk-luc; 370,000 compounds, 1% hits; HEK293 ssDAF-12/GRIP1 lit1-tk-luc reporter; % of 3 µM dafachronic acid response; Nuclear hormone receptor DAF-12 (Strongyloides stercoralis); activation, % at 6.8 µM;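 active = activation above the mean over all tested compounds plus 3 SD, cut at about 0.9% in these data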;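 note: 0% = DMSO-only wells and 100% = 3 µM delta7-dafachronic acid wells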
# DAX1 inh-2: DAX1 (NR0B1) inhibitors on StAR promoter, primary screen, cell-based, luminescence, SF-1 (NR5A1), full-length DAX-1; inhibition, % at 6.8 µM; 370,000 compounds, 1.1% hits; AID 652010, 2013; HEK293T StAR-luciferase reporter, SF-1/DAX-1 repression relief;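 active = inhibition above the mean over all tested compounds plus 3 SD, cut at about 3.6% in these data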;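 note: 0% = DAX-1 cells with DMSO and 100% = cells lacking DAX-1 with DMSO; higher inhibition means more luminescence from relief of DAX-1 repression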
# hcDAF-12 act: H. contortus DAF-12 nuclear receptor activators, primary screen, cell-based, luminescence, HEK293, lit1-tk-luc reporter. HEK293 hcDAF-12 lit1-tk-luc reporter; 0% DMSO, 100% Δ7-dafachronic acid. activation, % at 6.8 µM. 370,000 compounds, 1.4% hits. AID 652067, 2013;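 active = activation above the mean of all tested compounds plus 3 SD, cut at about 5.5% in these data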;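 note: 100% = response to 3 µM Δ7-dafachronic acid high control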
# Rev-erbA mod: modulators of Rev-erb alpha DNA binding, primary screen, biochemical, FITC-DNA, fluorescence polarization, uHTS; Rev-erbα–FITC-DNA binding, 90 min; activity, % at 10 µM; 370,000 compounds, 0.79% hits; AID 1259318, 2017;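 active = activity above about 14%, limit read from the data; passing the limit was not always enough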;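 note: 0% = DMSO wells with 35 nM protein and 100% = DMSO wells with 750 nM protein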
# NR1D1 mod conf: modulators of Rev-erb alpha DNA binding, confirmation, biochemical, FITC-DNA, fluorescence polarization, single point. activation, % at 25 µM. 3,000 compounds, 61% hits. shares compounds with Rev-erbA mod. 90 min;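 active = activation at or above a set limit, or at least 3 SD above the negative control mean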;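 note: 0% = 35 nM protein with DMSO and 100% = 750 nM protein high control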
# RORg counter: modulation of RORgamma DNA binding, dose response, counter-screen for Rev-erb alpha modulator project, biochemical, fluorescence polarization, FITC-DNA. shares compounds with Rev-erbA mod. purified RORgamma protein-FITC-DNA binding. IC50, µM. 910 compounds, 8% hits. AID 1259320, 2017;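 active = Compounds whose fitted half-maximal concentration for disrupting protein-DNA binding is below 10 micromolar; the record names Rev-erb in its text, so the target is in doubt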
# * = called active by the depositor; i = inactive; . = not tested or not shown.
SMILES,hgDAF-12 ag,DAX1 inh-1,ssDAF12 agonist,DAX1 inh-2,hcDAF-12 act,Rev-erbA mod,NR1D1 mod conf,others
CC(C)CC1NC(=O)c2cc3ccccc3cc2-n2c1nc1ccc(Cl)cc1c2=O (stereo not drawn),3,2,0,3,0,16*,1,
CCN1C(=O)[C@H]2[C@@H](c3ccc(-c4cc(C(C)=O)cs4)cc3)N3CCCC[C@@]3(C(=O)OC)[C@H]2C1=O,1,2,-1,0,-1,30*,21*,
CCOC(=O)c1cnn(-c2ccccc2)c1-n1cccc1C(=O)C(=O)Nc1ccccc1C(F)(F)F,-1,0,-1,0,-1,4,.,
COc1ccc(CC(=O)Nc2nn(C)c3nc4c(C)cccc4cc23)cc1,2,.,-1,0,0,28*,11,
Cc1cccc(NC(=O)C2CCCN2S(=O)(=O)c2cccnc2)c1C (stereo not drawn),1,.,-1,0,-1,-1,.,
Cc1ccc(-c2cc(C(=O)NCc3cnn(C)c3C)c3cc(Br)ccc3n2)cc1,1,-1,-1,0,4,32*,11,
CC1CCc2c(C(=O)NCc3cccnc3)csc2C1 (stereo not drawn),3,0,-1,0,-1,5,.,
COc1ccc2c(Cl)c(C(=O)N/N=C/c3ccncc3)sc2c1,-2,-1,-1,0,-2,-12,.,
N=c1c2c(ccn1CCCCc1ccccc1)Oc1ccc3ccccc3c1C2c1ccccc1 (stereo not drawn),-4,.,-1,.,-2,-3,.,
C[C@H]1[C@@H](NC(=O)c2cccc(N(C)C)c2)CC[C@@]23CCCN2C(=O)CCC[C@@H]13,0,.,-1,.,-1,10,.,
COc1cccc(-c2noc(C3CCCN(C(=O)CC(C)(C)C)C3)n2)c1 (stereo not drawn),9,1,-2,1,2,3,.,
O=C(NNC1CC(=O)N(c2ccccc2)C1=O)c1cccnc1 (stereo not drawn),2,1,-1,0,0,-4,.,
COc1ccc2nc(SCc3cccnc3)c(C#N)cc2c1,0,-1,-1,0,1,86*,56*,RORg counter=i
Cc1ccc(-n2nc3c(Cl)nnc(C)c3c2C)cc1,-1,-1,-2,0,0,3,.,
O=C(NCCCc1ccccc1)[C@H](Cc1ccccc1)NC1(C(=O)NCCc2c[nH]c3ccccc23)CCOCC1,0,.,-1,.,-1,4,.,
Cc1ccccc1OCC(=O)Nc1sc(C(=O)Nc2cccc(C)c2C)c(C)c1C#N,.,0,.,.,.,54*,23*,
CCn1c(=NC(=O)C2COc3ccccc3O2)sc2c(OC)ccc(OC)c21 (stereo not drawn),-1,0,-1,0,-1,47*,18,
CCN(CC)S(=O)(=O)c1ccc2[nH]cc(C(=O)NCCCN3CCCCC3C)c(=O)c2c1 (stereo not drawn),-2,0,-1,0,-1,27*,2,
Cc1cc(-n2c(=O)[nH]c(=O)n(C)c2=O)ccc1Oc1ccc(SC(F)(F)F)cc1,.,.,.,.,.,0,.,
COC(=O)c1oc2ccccc2c1NC(=O)c1ccccc1O,-1,0,-1,-1,0,6,.,
CCCCCCn1cnc2c(c1=O)c1nc3ccccc3nc1n2Cc1cccs1,0,1,-1,0,-2,31*,9,
Fc1ccc(NC(=S)N/N=C/c2ccc(F)c(F)c2)cc1,5,-1,-1,1,-1,4,.,
CC(=O)N1CCN(C(=O)c2ccc(CNC(=O)c3cccc(Br)c3)cc2)CC1,-2,.,-1,0,-2,-8,.,
COc1ccccc1CN1CC(C(=O)NCc2nccn2C)CCC1=O (stereo not drawn),2,0,-1,1,-2,20*,4,
CCOC(=O)c1sc2nc(C)[nH]c(=S)c2c1C,0,2,-1,0,-1,62*,19*,
SMILES,hgDAF-12 ag,DAX1 inh-1,ssDAF12 agonist,DAX1 inh-2,hcDAF-12 act,Rev-erbA mod,NR1D1 mod conf,others
CCOC(=O)[C@]12CCCCC/C=C\1N(Cc1ccc(OC)cc1)C(=O)[C@H]2CC(=O)NCC12CC3CC(CC(C3)C1)C2,-2,.,-1,0,-1,2,.,
CCCN=C(C)c1c(-c2ccccc2)[nH]n(-c2nc3ccccc3s2)c1=O,-3,1,-1,0,-2,58*,40*,RORg counter=8.5*
CC(C)(C)C(=O)NC(=O)Nc1ccccc1C(F)(F)F,-1,2,-1,0,-1,-3,.,
O=C(Nc1ccccc1)c1cccc(-c2nnc(-c3ccccc3)o2)c1,0,0,-1,0,-2,30*,10,
O=C(CNC(=O)c1sc2ccccc2c1Cl)Nc1ccccc1F,-1,1,-1,1,-1,44*,10,
COC(=O)[C@]12C[C@H](CC(=O)NCCCCc3ccccc3)C(=O)N(Cc3ccccc3)C1=C[C@H](COCc1ccccc1)O[C@@H]2C,0,.,-1,-1,-3,7,.,
CS(=O)(=O)c1ccc(Cl)c(NC(=O)CSc2nnc(C3CC3)n2C2CC2)c1,3,0,-1,-2,0,17*,0,
COc1cccc(CC(=O)n2nc(N)c3cc4ccc(OC)cc4nc32)c1,-1,2,0,2,-1,-5,.,
COc1ccc(-c2ccc(C#N)c(SCC(=O)Nc3sc4c(c3C#N)CCC4)n2)cc1,2,0,-1,-1,1,34*,14,
Cc1noc(NS(=O)(=O)c2ccc(N/C=C\C(=O)c3ccncc3)cc2)c1C,0,2,-1,1,-1,0,.,
COc1ccccc1NC(=O)CSc1nc(N)c(C#N)cc1C#N,2,.,-2,0,-1,73*,65*,RORg counter=>40
COc1ccc(C(=O)Nc2ccccc2C(=O)Nc2ccccc2)cc1,0,1,0,0,2,68*,45*,RORg counter=>40
COc1ccc(NC(=O)CCNC(=O)N2CC(=O)Nc3ccccc32)cc1,3,1,-1,1,0,-9,.,
COc1ccccc1NC(=O)Cn1c(O)c(N=NC(=O)c2ccccc2O)c2ccccc21,0,2,-2,1,1,-33,.,
C/C(=N\NC(=O)c1ccc(Cl)c(Cl)c1)c1ccc(Br)s1,3,1,-1,0,3,-5,.,
O=C(CSc1ccccc1)NC1CCCCCCC1,4,0,-1,2,1,5,.,
S=C(NCc1cccc(Cl)c1)OC1CCC12CCC(c1ccccc1)CC2 (stereo not drawn),3,.,-1,0,0,6,.,
